About 83,000 compounds went through this panel and 20% of them were active in at least one assay; those are over-represented in the sample as a whole.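 Percent growth is the endpoint: 0 to 100 indicates growth inhibition (40 means 60% inhibition), 0 means no net growth, and negative values indicate cell death.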 Calls of active or inactive are those of the source. Rule for the calls: active = growth percent below 10; inactive = the rest.
Tests used:
Experiment in all cases: NCI-60 one-dose screen, 48 h (100 = growth as untreated, 0 = no growth, -100 = all killed)
Details in all cases: 10 µM unless noted
NCI-H23 lung = tested on: NCI-H23 lung
NCI-H226 lung = tested on: NCI-H226 lung
NCI-H322M lung = tested on: NCI-H322M lung
NCI-H460 lung = tested on: NCI-H460 lung
HOP-92 NSCLC = tested on: HOP-92 NSCLC
NCI-H522 lung = tested on: NCI-H522 lung
A549/ATCC NSCLC = tested on: A549/ATCC NSCLC
786-0 renal = tested on: 786-0 renal
COLO 205 colon = tested on: COLO 205 colon
DU-145 prostate = tested on: DU-145 prostate
K-562 leukemia = tested on: K-562 leukemia
MALME-3M melanoma = tested on: MALME-3M melanoma
MDA-MB-231 breast = tested on: MDA-MB-231 breast
RXF 393 renal = tested on: RXF 393 renal
SF-268 CNS = tested on: SF-268 CNS
SF-295 CNS = tested on: SF-295 CNS
SF-539 CNS = tested on: SF-539 CNS
UACC-257 melanoma = tested on: UACC-257 melanoma
M14 melanoma = tested on: M14 melanoma
HOP-62 NSCLC = tested on: HOP-62 NSCLC

Measured: growth

O=C(NCCNc1nccc(-c2c(-c3cccc(O)c3)nc3sccn23)n1)c1cc(N2CCOCC2)cc(C(F)(F)F)c1
active: MALME-3M melanoma 3.04%
inactive: NCI-H23 lung 106% | NCI-H226 lung 106% | NCI-H322M lung 107% | NCI-H460 lung 96.2% | HOP-92 NSCLC 87.7% | NCI-H522 lung 78.6% | A549/ATCC NSCLC 88.6% | 786-0 renal 86.6% | COLO 205 colon 32.7% | DU-145 prostate 110% | K-562 leukemia 70.7% | MDA-MB-231 breast 74.1% | RXF 393 renal 77.8% | SF-268 CNS 102% | SF-295 CNS 84.4% | SF-539 CNS 101% | UACC-257 melanoma 16.7% | M14 melanoma 22.4%

CN(C)CCCOc1c(Br)cc(/C=C/C(=O)N(C)CCc2cc(Br)c(OCCCN(C)C)c(Br)c2)cc1Br
inactive: NCI-H23 lung 81.5% | NCI-H226 lung 95.7% | NCI-H322M lung 59.5% | NCI-H460 lung 23.1% | HOP-92 NSCLC 48.7% | NCI-H522 lung 13.5% | A549/ATCC NSCLC 41.5% | 786-0 renal 63.7% | COLO 205 colon 39.3% | DU-145 prostate 40.5% | MDA-MB-231 breast 23.7% | RXF 393 renal 59.6% | SF-268 CNS 52.5% | SF-295 CNS 60.9% | UACC-257 melanoma 71.7%
active: K-562 leukemia -48.7% | MALME-3M melanoma -62.4% | SF-539 CNS -75.5% | M14 melanoma -68.1%

Cc1cccc(CC(=O)c2ccccc2)n1
inactive: NCI-H23 lung 94.5% | NCI-H226 lung 95.8% | NCI-H322M lung 87.3% | NCI-H460 lung 95.7% | HOP-92 NSCLC 82.2% | NCI-H522 lung 80.9% | A549/ATCC NSCLC 74.2% | 786-0 renal 94.4% | COLO 205 colon 103% | DU-145 prostate 100% | K-562 leukemia 81.8% | MALME-3M melanoma 92.1% | MDA-MB-231 breast 89% | RXF 393 renal 91% | SF-268 CNS 95.5% | SF-295 CNS 85.4% | SF-539 CNS 96.8% | UACC-257 melanoma 92.7% | M14 melanoma 85.5%

O=C(O)c1cc2ccccc2cc1Nc1ccccc1
inactive: NCI-H23 lung 84.6% | NCI-H226 lung 93.8% | NCI-H322M lung 108% | NCI-H460 lung 91.8% | HOP-92 NSCLC 91.3% | NCI-H522 lung 80.6% | A549/ATCC NSCLC 87.6% | 786-0 renal 101% | COLO 205 colon 122% | DU-145 prostate 113% | K-562 leukemia 98.3% | MALME-3M melanoma 111% | MDA-MB-231 breast 96.2% | RXF 393 renal 77.7% | SF-268 CNS 99.7% | SF-295 CNS 104% | SF-539 CNS 74.2% | M14 melanoma 96.7%
active: UACC-257 melanoma 4.2%

Cc1cc(-c2ccccc2)nc2ccccc12
inactive: NCI-H23 lung 90.4% | NCI-H226 lung 90.2% | NCI-H322M lung 103% | NCI-H460 lung 103% | HOP-92 NSCLC 95.7% | A549/ATCC NSCLC 90.2% | 786-0 renal 109% | COLO 205 colon 96.5% | DU-145 prostate 112% | K-562 leukemia 91.8% | MALME-3M melanoma 99.4% | MDA-MB-231 breast 94.3% | RXF 393 renal 94.6% | SF-268 CNS 94.7% | SF-295 CNS 97.6% | SF-539 CNS 98.2% | UACC-257 melanoma 99.9% | M14 melanoma 96.6%

CN1C(=O)C2(SCC(C(=O)NCC(=O)OC(C)(C)C)N2C(=O)C2CCCCC2)c2ccccc21 (stereo not given)
inactive: NCI-H23 lung 94.4% | NCI-H226 lung 91.6% | NCI-H322M lung 95.3% | HOP-62 NSCLC 95% | NCI-H460 lung 102% | HOP-92 NSCLC 85.8% | A549/ATCC NSCLC 95.2% | 786-0 renal 94.7% | COLO 205 colon 99.9% | DU-145 prostate 105% | MALME-3M melanoma 101% | MDA-MB-231 breast 100% | RXF 393 renal 105% | SF-268 CNS 96.7% | SF-295 CNS 96.9% | SF-539 CNS 99.8% | UACC-257 melanoma 92.7% | M14 melanoma 100%

COc1cc2c(/C=C3/C(=O)Nc4ccc(O)cc43)c(Cl)n(Cc3cc(OC)c(OC)c(OC)c3)c2cc1C
active: NCI-H460 lung 4.32% | HOP-92 NSCLC -5.18% | NCI-H522 lung 0.662% | COLO 205 colon 4.15% | K-562 leukemia -30.7% | MALME-3M melanoma 2.88% | RXF 393 renal -20.9% | SF-539 CNS -16.7%
inactive: NCI-H23 lung 41.9% | NCI-H226 lung 65.5% | NCI-H322M lung 48.8% | A549/ATCC NSCLC 16.3% | 786-0 renal 15.8% | DU-145 prostate 20.4% | MDA-MB-231 breast 61% | SF-268 CNS 24% | SF-295 CNS 38.9% | UACC-257 melanoma 20.5% | M14 melanoma 11.5%

[2H]c1nc(Nc2ncc(F)c(-c3cc(F)c4nc(C)n(C(C)C)c4c3)n2)c([2H])c([2H])c1CN1CCN(CC)CC1
active: K-562 leukemia -15.9% | RXF 393 renal -8%
inactive: NCI-H23 lung 48.7% | NCI-H226 lung 41.5% | NCI-H322M lung 41.1% | NCI-H460 lung 43.9% | HOP-92 NSCLC 59.1% | NCI-H522 lung 66.1% | A549/ATCC NSCLC 36.2% | 786-0 renal 52.8% | COLO 205 colon 15.6% | DU-145 prostate 59% | MALME-3M melanoma 85.9% | MDA-MB-231 breast 55.5% | SF-268 CNS 54% | SF-295 CNS 59.2% | SF-539 CNS 67.2% | UACC-257 melanoma 72.3% | M14 melanoma 46.3%
